Assay [1] is described as follows: binders of probe aFSTL3 on microarray, primary screen, stem cell growth factor project, biochemical, small-molecule microarray, fluorescence 635/667 (AID 1064).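 Note: measures binding of the biotinylated anti-FSTL3 antibody to printed compounds.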 As to conditions: higher = more signal.
Assay [2] is described as follows: binders from COS7 lysate, DM2A8 probe, primary screen, torsin A project, cell lysate, small-molecule microarray, fluorescence 635/667 (AID 1065). To be noted: higher = more signal, COS7 lysate expressing mutant human TOR1A.
A short description of assay [3]: binders of probe aFGF2 on microarray, primary screen, stem cell growth factor project, biochemical, small-molecule microarray, fluorescence 635/667 (AID 1067).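 Note: measures binding of biotinylated aFGF2 protein to printed compounds on slides; z-score merges feature fluorescence and signal-to-noise across triplicate slides.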 As to conditions: higher = more signal.
The nature of assay [4]: binders of probe aFGF10 on microarray, primary screen, stem cell growth factor project, biochemical, small-molecule microarray, fluorescence 635/667 (AID 1071).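 Note: score merges 667 nm spot intensity and signal to noise from triplicate slides.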 To be noted: higher = more signal.
The target in assay [5] is Neurogenic locus notch homolog protein 2 (Homo sapiens) (UniProt Q04721). Nature of the assay: Notch2 binders on small-molecule microarrays, primary screen, biochemical, small-molecule microarray, 635 nm fluorescence, stem cell growth factors (AID 1073). To be noted: Notch2 binding, higher = more signal.
Assay [6] has as its target Pro-neuregulin-1, membrane-bound isoform (Homo sapiens) (UniProt Q02297). Nature of the assay: NRG1 binders on small-molecule microarrays, primary screen, psychiatric disease protein project, biochemical, small-molecule microarray, fluorescence 635/667 (AID 1075).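 Note: score combines 667 nm spot fluorescence with signal to noise.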 To be noted: NRG1 binding, 635 nm fluorescence, higher = more signal.
Assay [7] has as its system Neuregulin-1 EGF-like domain. Nature of the assay: binders of neuregulin-1 EGF-like domain, primary screen, biochemical, small-molecule microarray, 635 nm fluorescence (AID 1081).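 Note: binding of the protein to compounds printed on small-molecule microarray slides.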 To be noted: small-molecule microarray binding, higher = more signal.
Assay [8] can be described thus: FRG1 promoter luciferase signal modulators, primary screen, FRG1 inhibition for FSHD, cell-based, C2C12 myotubes, firefly/Renilla luciferase, luminescence (AID 1084). As to conditions: higher = more signal, called active from +8 up or from −8 down.
A short description of assay [9]: binders of probe aFST on microarray, primary screen, stem cell growth factor project, biochemical, small-molecule microarray, fluorescence 635/667 (AID 1086).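 Note: score merges 667 nm fluorescence with signal-to-noise of each printed compound spot.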 As to conditions: higher = more signal.
Assay [10] is described as follows: binders of probe aHhip on microarray, primary screen, stem cell growth factor project, biochemical, small-molecule microarray, fluorescence 635/667 (AID 1087).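 Note: score merges spot fluorescence at 667nm with spot signal to noise ratio.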 As to conditions: higher = more signal.

Activity calls are given as the source filed them.

Neurogenic locus notch homolog protein 2 (Homo sapiens), sequence (Q04721 whole entry, looked up, canonical isoform): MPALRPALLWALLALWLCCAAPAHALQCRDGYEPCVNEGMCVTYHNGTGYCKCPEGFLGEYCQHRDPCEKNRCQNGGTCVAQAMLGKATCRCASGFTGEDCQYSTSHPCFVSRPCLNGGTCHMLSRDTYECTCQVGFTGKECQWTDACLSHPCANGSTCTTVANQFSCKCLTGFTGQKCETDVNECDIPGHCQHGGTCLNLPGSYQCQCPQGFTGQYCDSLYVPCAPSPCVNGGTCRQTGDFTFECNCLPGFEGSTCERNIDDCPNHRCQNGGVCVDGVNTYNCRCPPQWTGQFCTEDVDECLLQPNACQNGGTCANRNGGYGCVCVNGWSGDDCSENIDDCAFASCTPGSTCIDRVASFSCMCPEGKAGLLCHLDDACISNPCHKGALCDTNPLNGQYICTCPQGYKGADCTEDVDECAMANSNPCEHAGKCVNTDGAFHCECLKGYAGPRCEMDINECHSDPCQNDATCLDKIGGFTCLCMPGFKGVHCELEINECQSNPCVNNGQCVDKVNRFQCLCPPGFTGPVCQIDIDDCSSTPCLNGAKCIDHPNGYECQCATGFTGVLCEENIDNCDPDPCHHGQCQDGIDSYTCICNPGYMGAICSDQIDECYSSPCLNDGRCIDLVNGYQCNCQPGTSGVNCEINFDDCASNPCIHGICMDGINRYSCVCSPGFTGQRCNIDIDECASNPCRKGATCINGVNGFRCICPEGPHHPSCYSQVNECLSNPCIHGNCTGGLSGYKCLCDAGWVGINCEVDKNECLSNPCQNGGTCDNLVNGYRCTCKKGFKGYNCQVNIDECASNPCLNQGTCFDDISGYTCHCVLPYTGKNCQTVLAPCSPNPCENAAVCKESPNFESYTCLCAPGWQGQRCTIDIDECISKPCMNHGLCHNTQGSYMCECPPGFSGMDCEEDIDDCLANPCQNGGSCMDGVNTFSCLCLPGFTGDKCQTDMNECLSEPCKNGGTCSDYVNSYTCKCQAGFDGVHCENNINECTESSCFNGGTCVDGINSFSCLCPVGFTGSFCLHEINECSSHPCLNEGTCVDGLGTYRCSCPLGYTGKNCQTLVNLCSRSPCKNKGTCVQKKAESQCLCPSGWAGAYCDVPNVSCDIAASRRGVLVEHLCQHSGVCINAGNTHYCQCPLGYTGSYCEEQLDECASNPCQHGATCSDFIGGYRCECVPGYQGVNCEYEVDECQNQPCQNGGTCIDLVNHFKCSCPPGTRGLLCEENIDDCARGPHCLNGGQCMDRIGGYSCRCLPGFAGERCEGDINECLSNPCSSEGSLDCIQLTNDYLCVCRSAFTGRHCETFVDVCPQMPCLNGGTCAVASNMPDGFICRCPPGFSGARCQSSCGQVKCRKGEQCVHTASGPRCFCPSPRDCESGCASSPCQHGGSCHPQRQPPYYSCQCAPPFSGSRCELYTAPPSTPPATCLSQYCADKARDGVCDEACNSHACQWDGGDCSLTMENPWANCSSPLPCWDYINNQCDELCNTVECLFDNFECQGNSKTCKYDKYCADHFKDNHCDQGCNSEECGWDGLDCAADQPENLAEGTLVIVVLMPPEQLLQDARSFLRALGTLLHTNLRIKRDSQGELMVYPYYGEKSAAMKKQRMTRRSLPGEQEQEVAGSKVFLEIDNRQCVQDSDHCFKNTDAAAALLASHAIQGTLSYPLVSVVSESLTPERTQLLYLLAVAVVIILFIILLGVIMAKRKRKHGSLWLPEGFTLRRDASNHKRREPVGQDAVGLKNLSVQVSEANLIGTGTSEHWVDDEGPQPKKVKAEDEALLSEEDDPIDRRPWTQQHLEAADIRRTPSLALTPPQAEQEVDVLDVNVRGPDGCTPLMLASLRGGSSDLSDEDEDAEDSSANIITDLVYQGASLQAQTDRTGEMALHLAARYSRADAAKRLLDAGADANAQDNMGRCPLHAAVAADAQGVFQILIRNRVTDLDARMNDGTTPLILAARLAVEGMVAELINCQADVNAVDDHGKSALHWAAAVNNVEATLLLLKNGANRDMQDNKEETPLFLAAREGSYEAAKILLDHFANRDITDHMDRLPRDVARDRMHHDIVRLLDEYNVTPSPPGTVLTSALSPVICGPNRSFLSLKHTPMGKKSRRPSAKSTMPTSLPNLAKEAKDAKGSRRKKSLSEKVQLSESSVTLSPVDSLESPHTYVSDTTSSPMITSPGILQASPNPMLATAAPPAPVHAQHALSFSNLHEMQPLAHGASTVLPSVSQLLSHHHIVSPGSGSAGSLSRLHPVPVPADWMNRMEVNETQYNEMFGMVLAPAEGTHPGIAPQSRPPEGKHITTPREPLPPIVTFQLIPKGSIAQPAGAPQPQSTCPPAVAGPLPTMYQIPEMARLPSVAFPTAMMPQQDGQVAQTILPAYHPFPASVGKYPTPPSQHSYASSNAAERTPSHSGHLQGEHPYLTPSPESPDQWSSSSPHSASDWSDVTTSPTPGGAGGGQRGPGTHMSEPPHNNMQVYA
Pro-neuregulin-1, membrane-bound isoform (Homo sapiens), sequence (Q02297 whole entry, looked up, the tested form may be a part, canonical isoform): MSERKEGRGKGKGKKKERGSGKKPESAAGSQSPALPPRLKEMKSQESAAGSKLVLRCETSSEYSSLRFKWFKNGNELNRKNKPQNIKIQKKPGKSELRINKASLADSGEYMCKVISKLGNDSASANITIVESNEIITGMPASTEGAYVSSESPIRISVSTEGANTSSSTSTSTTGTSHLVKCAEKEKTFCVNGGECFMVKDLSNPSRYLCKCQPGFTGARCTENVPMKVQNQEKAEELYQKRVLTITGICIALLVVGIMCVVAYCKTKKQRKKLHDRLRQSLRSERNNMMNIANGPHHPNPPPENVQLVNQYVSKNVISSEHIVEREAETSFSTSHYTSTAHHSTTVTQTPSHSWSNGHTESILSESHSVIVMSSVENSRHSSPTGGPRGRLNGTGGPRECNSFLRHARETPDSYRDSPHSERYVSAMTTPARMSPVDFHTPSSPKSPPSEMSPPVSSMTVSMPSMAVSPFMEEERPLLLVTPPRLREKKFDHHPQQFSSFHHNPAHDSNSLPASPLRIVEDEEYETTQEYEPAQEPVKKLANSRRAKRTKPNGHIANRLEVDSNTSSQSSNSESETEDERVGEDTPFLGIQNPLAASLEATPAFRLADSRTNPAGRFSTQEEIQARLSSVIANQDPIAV

`C#CCCCON=C1[C@H]2CCn3c(=O)n(C)c(=O)n3[C@H]2[C@H](O)[C@@H]2O[C@H]12`: the composite z-score in assay [1] is -0.454; in [2], 0.588; in assay [3], 0.0624; in assay [4], 0.382; in assay [5] it was 1.05; in assay [6], -0.0714. For the same molecule, the values for the composite z-score in assay [7], in assay [9] and in [10] were 0.58, 0.159 and 0.535, respectively. The z-score in [8] is 0.678 (inactive).

For the molecule `COc1ccc(O[C@H]2C=C[C@@H](c3ccccc3)O[C@@H]2CON=C(C)CCC(=O)OC[C@H]2O[C@H](c3ccccc3)C=C[C@@H]2Oc2ccc(OC)cc2)cc1`, the composite z-score in [1] is 0.0321; in [2], -0.543; in [3] it was -0.141; in assay [4], 0.0207; in assay [5] it was -1.5; in assay [6], -0.496. Moreover, the composite z-score in [7] was -1.1; in assay [9], -0.677; in assay [10] it was -0.0994. Besides, the z-score in assay [8] was 0.634 (inactive).

For `COC(=O)[C@H](C)NC(=O)CCC1CC(OC(=O)NCCc2ccc(F)cc2)CC2(CCCC(COC(=O)NCc3cccc(C(F)(F)F)c3)O2)O1` (stereo not given in full), the composite z-score in assay [1] was -0.632; in assay [2] it was 0.041; in [3], -0.0265; in assay [4], 0.624; in assay [5], 1.36; in assay [6] it was 0.0829. The composite z-score in assay [7] was 0.729; in assay [9], 0.829; in [10] it was -0.0645. In [8], the z-score was 0.286 (inactive).

For the molecule `CCc1cc2c(nc1CC)CCN(CCC(C)=NO[C@H](C)c1cn([C@H](CO)Cc3ccccc3)nn1)C2`, the composite z-score is 0.111 in assay [1]; 0.985 in assay [2]; -0.0154 in assay [3]; 0.0116 in assay [4]; -0.0913 in [5]; 0.107 in assay [6]. Besides, the composite z-score in [7] was 0.595; in assay [9], -0.129; in [10], -0.249. Also, the z-score in assay [8] was 0.834 (inactive).

For the molecule `CO[C@H]1COC(=O)CC=C[C@H](C)[C@@H](OC)COC(=O)[C@@H](C)COC(=O)CC=C[C@@H]1C`, the composite z-score in [1] was -0.834; in assay [2], 2.17; in [3], -0.152; in assay [4], -0.938; in [5], -1.22; in assay [6], -0.652. Further, the composite z-score in assay [7] is -0.513; in assay [9], 0.0281; in [10], 0.106. Besides, the z-score in assay [8] was -0.862 (inactive).

Take `COC(=O)[C@H]1O[C@@H](c2c(OC)c(OC)c(C)c(OC)c2OC)[C@H](C)[C@@H](O)[C@H]1C`: the composite z-score in assay [1] was -0.341; in assay [2], 0.499; in [3], 0.0066; in assay [4], 0.915; in [5], 1.06; in assay [6], 0.368. Also, the composite z-score is 0.741 in assay [7], 0.224 in assay [9] and -0.0965 in assay [10]. Further, in assay [8], the z-score was -0.204 (inactive).

As for `CCOC(=O)[C@H](Cc1ccccc1)NC(=O)CCC1CC(OC(=O)NCCc2ccc(F)cc2)CC2(CCCC(COC(=O)NCCc3ccccc3OC)O2)O1` (stereo not given in full), the composite z-score was -0.582 in assay [1]; 0.238 in [2]; -0.0592 in assay [3]; 0.82 in assay [4]; 0.879 in assay [5]; 0.729 in assay [6]. Further, the composite z-score in assay [7] was 1.22; in assay [9], 0.759; in assay [10], -0.134. The z-score in [8] was 0.865 (inactive).

Take `O=C1[C@H]2[C@H]3[C@H](O)[C@H](O)CC(=NOCc4ccccc4)[C@H]3CC[C@H]2C(=O)N1Cc1ccc2c(c1)OCO2`: the composite z-score in assay [1] is -0.537; in [2], 0.239; in assay [3], -0.172; in assay [4], 0.315; in [5], 0.306; in [6], 0.273. For the same molecule, the composite z-score in assay [7] was 0.278; in assay [9], 0.0418; in [10], -0.0003. For the same molecule, in assay [8], the z-score is 0.0017 (inactive).

As for `C[C@@H](ON=C1[C@H]2CCn3c(=O)n(-c4ccccc4)c(=O)n3[C@H]2[C@H](O)[C@@H]2O[C@H]12)c1cn([C@@H]2COC[C@H]2O)nn1`, the composite z-score in assay [1] was -0.648; in [2], 0.653; in [3], -0.0529; in assay [4], 0.35; in assay [5], 0.213; in [6], 0.406. In addition, the values for the composite z-score in assay [7], in [9] and in assay [10] were 0.261, 0.236 and 0.0274, respectively. The z-score in assay [8] is 1.15 (inactive).

`COc1cccc([C@H]2Oc3ccc(OC)cc3C(=NO[C@H](C)c3cn([C@H](CO)Cc4ccccc4)nn3)[C@@H]2O)c1`: the composite z-score in assay [1] was -0.129; in [2], -0.0315; in [3], -0.112; in assay [4], -0.0993; in [5], -0.468; in assay [6], -0.72. The composite z-score was -0.504 in assay [7], 0.107 in assay [9] and -0.134 in [10]. Further, the z-score in assay [8] was 0.787 (inactive).

Turning to `COC(=O)[C@@H]1CC[C@H](C)[C@@H](c2ccc(C)cc2)N1C(=O)c1ccc(C=NOCC[C@@H]2C=C[C@H](OC(C)=O)[C@@H](COC(C)=O)O2)cc1`, the composite z-score was -0.381 in assay [1]; 0.333 in assay [2]; -0.11 in assay [3]; 0.332 in assay [4]; 0.7 in assay [5]; 0.102 in [6]. Further, the composite z-score in assay [7] was 0.61; in assay [9] it was 0.0627; in [10], 0.0505. Further, in [8], the z-score is 0.579 (inactive).

As for `Cc1ccc(S(=O)(=O)N[C@H]2COC(=O)CC=C[C@H](C)[C@@H](NS(=O)(=O)c3ccc(C)cc3)COC(=O)CC=C[C@@H]2C)cc1`, the composite z-score in [1] was -0.546; in [2] it was 0.391; in assay [3], 0.16; in [4], 0.395; in assay [5] it was 0.434; in assay [6], -0.107. Moreover, the composite z-score in assay [7] was 0.0446; in [9], -0.118; in assay [10] it was 0.166. Also, the z-score in [8] is 1.41 (inactive).

For the molecule `C#CCCCON=C1C[C@@H](O)[C@@H](O)[C@@H]2[C@@H]3C(=O)N(C(C)(C)C)C(=O)[C@@H]3CC[C@@H]12`, the composite z-score in [1] is 2.02; in assay [2], 0.0189; in [3], -0.0468; in assay [4], -0.0755; in assay [5], -0.707; in assay [6], -0.107. Moreover, the results for the composite z-score in [7], in assay [9] and in assay [10] were -0.117, 0.987 and -0.0645, respectively. Further, the z-score in assay [8] was -0.305 (inactive).

On to `CO[C@@H]1COC(=O)CC=C[C@@H](C)[C@H](OC)COC(=O)[C@@H](C)COC(=O)CC=C[C@H]1C`, for which the composite z-score in assay [1] is -0.404; in assay [2], 0.812; in assay [3], 0.553; in assay [4] it was -0.552; in assay [5] it was -1.27; in assay [6], -0.245. In addition, the composite z-score in assay [7] is -0.844; in assay [9], -0.387; in assay [10], 0.312. The z-score in assay [8] is -0.182 (inactive).

In the case of `COc1ccc(COC(=O)NN=C2C[C@@H](O)[C@@H](O)[C@@H]3[C@@H]4C(=O)N(c5ccc(F)cc5F)C(=O)[C@@H]4CC[C@H]23)cc1`, the composite z-score in assay [1] was 1.64; in [2] it was -0.398; in assay [3], -0.128; in assay [4], -0.088; in assay [5], -0.412; in [6], 0.461. Further, the composite z-score in assay [7] is 0.179; in assay [9], 1.28; in [10], -0.0645. In addition, the z-score in [8] was 0.398 (inactive).

As for `CCOC(=O)[C@H](Cc1ccccc1)NC(=O)CCC1CC(OC(=O)NCc2cccc3ccccc23)CC2(CCCC(COC(=O)NCc3ccccc3)O2)O1` (stereo not given in full), the composite z-score was -0.356 in [1]; 0.0841 in assay [2]; -0.21 in [3]; 0.159 in assay [4]; 0.118 in assay [5]; 0.477 in [6]. For the same molecule, the figures for the composite z-score in assay [7], in [9] and in assay [10] were 0.686, 0.0918 and -0.303, respectively. Besides, the z-score in assay [8] was 0.573 (inactive).

With `CCOC(=O)[C@H](Cc1ccccc1)NC(=O)CCC1CC(OC(=O)NCCc2ccc(F)cc2)CC2(CCCC(COC(=O)NCC3CCCCC3)O2)O1` (stereo not given in full), the composite z-score in assay [1] is -0.509; in [2] it was 0.574; in assay [3] it was -0.0425; in assay [4], 0.582; in assay [5], 1.42; in assay [6], 0.513. The composite z-score was 1.1 in assay [7], 0.676 in [9] and -0.302 in assay [10]. Further, the z-score in [8] is -0.692 (inactive).

Source of the values: PubChem BioAssay.
